In ChEMBL document CHEMBL1157539, “Thousands of chemical starting points for antimalarial lead identification” (Nature, 2010):

Test system: Plasmodium falciparum
Experiment: GSK_TCMDC: Inhibition of Plasmodium falciparum Dd2 in whole red blood cells, using parasite LDH activity as an index of growth. Test compounds present at 2uM
Format: functional

Row | Structure (SMILES) | Inhibition
1 | CCOC(=O)c1nc(-c2cc(Cl)nc(Cl)c2)[nH]c1NC(=S)NCCCN1CCOCC1 | 71%
2 | COc1cc(CNC[C@@H](O)[C@H](Cc2ccccc2)NC(=O)c2cc(C3CCCC3)cc(N3CCCS3(=O)=O)c2)cc(OC)c1.Cl | 94%
3 | COc1ccc2nccc([C@@H](O)CN3CCC(NCc4ccc5c(c4)oc(=S)n5C)CC3)c2c1.O=C(O)/C=C/C(=O)O | 68%
4 | CCOc1cc(Cc2cnc(N)nc2N)cc(OCC)c1OCC | 0%
5 | Cc1cccc(C(=O)Nc2ccnc(N3CCC(N(C)Cc4ccccc4)CC3)c2)c1.O=C(O)C(F)(F)F | 2%
6 | CN(C)CCNC(=O)[C@H](CC1CCCCC1)NC(=O)c1ccc(O)c(-c2ccc(Cl)c(Cl)c2)c1 | 97%
7 | Cc1nc(Nc2ccc(F)cc2)nc(N2CCc3ccccc3C2C)c1CO (stereo not given) | 95%
8 | CC1CCCN(C(=O)C(C)Nc2cc(Cl)ccc2N2CCOCC2)C1 (stereo not given) | 96%
9 | COc1cc(Nc2ccnc3cc(-c4ccccn4)ccc23)cc(OC)c1OC.Cl | 0%
10 | CCN(CCCN1CCCCC1)c1cc(C)nc(Nc2cccc(C(F)(F)F)c2)n1.O=C(O)C(F)(F)F | 88%
11 | CC1CN(Cc2ccc(-c3ccc(-c4nc5cc(F)ccc5[nH]4)s3)cc2)CC(C)O1.O=C(O)C(F)(F)F (stereo not given) | 89%
12 | COc1ccc(Nc2nccc(-c3cccc(NC(=O)c4cc5cc(F)ccc5[nH]4)c3)n2)cc1 | 37%
13 | N#Cc1cc(C(=O)Nc2ccccc2)c(N)nc1SCC(=O)NC(c1ccccc1)c1cccs1 (stereo not given) | 100%
14 | O=C(Nc1nc(-c2ccccn2)cs1)c1ccccc1COc1ccccc1 | 42%
15 | COc1ccc(C2=CCN(c3ccc(Cl)c(Cl)c3)C2=O)cc1OCCN1CCCCC1.Cl | 99%
16 | CC1(CCc2ccccc2)N=C(Nc2ccc(Cl)cc2)N=C(N)C1c1ccc(Cl)c(Cl)c1 (stereo not given) | 98%
17 | C[C@H](Cc1ccc(OCCCCCCOc2ccc(C[C@@H](C)N[C@H](C)c3ccccc3)cc2)cc1)NC[C@H](O)c1cccc(Cl)c1.Cl | 98%
18 | Cc1[nH]n(-c2cccc(Cl)c2)c(=O)c1-c1ccc(Cl)cc1 | 41%
19 | OC(CNCc1cccc(Oc2ccc(Cl)cc2)c1)c1cccc(C(F)(F)F)c1 (stereo not given) | 78%
20 | Cc1cc(=O)[nH]c2cc(Nc3ccnc(Nc4cccc(C(N)=O)c4)n3)ccc12.Cl | 98%

Row | Structure (SMILES) | Inhibition
21 | COc1cc(C(C)C)nc2ccc(NC(=O)c3ccc(C(=O)Nc4ccc5nc(C(C)C)cc(OC)c5c4)cc3)cc12 | 72%
22 | COc1cc(OC)c(NC(=O)C2c3ccccc3C(=O)N(CC(C)C)C2c2cccs2)cc1Cl (stereo not given) | 100%
23 | Fc1cccc2sc(Nc3nc(-c4ccccn4)cs3)nc12 | 97%
24 | CCCCSc1ccc2nc(-c3c[nH]c4ccc(C#N)cc34)cn2c1 | 37%
25 | CC1CCCN1Cc1ccc(-c2ccc3c(=O)cc(CCc4cccc(F)c4F)n(CC(=O)N(C)Cc4ccc(-c5ccc(C(F)(F)F)cc5)cc4)c3n2)cc1.O=C(O)C(O)C(O)C(=O)O (stereo not given) | 91%
26 | COc1c(CN2CCCC2)cccc1-c1cc2c(-c3ccc(C(=O)O)c(C(C)C)c3)ccnc2[nH]1.O=C(O)C(F)(F)F | 98%
27 | CS(=O)(=O)NCCCNCc1ccc(-c2ccc(-c3nc4cc(F)ccc4[nH]3)cc2)cc1.O=C(O)C(F)(F)F | 97%
28 | COc1cc2c(cc1N1CC(C)NC(C)C1)N(C(=O)c1ccc(-c3ccc(-c4ncc[nH]4)cc3C)cc1)CC2 (stereo not given) | 58%
29 | CCN(CC)CCN(Cc1ccc(-c2ccc(C(F)(F)F)cc2)cc1)C(=O)Cn1c(CCc2cccc(F)c2F)cc(=O)c2c1CCCC2.O=C(O)C(O)C(O)C(=O)O | 95%
30 | N#Cc1cccc(C(=O)NC2CCN(c3ccnc(Nc4ccc(F)cc4)n3)C2)c1 (stereo not given) | 91%
31 | Cl.O=C(C=Cc1ccc(C(=O)Nc2ccc(C3=NCCN3)cc2)cc1)Nc1ccc(C2=NCCN2)cc1 | 100%
32 | CCN(CCS(C)(=O)=O)Cc1ccc(-c2ccc3ncnc(Nc4ccc(OCc5cccc(F)c5)c(Cl)c4)c3c2)o1.Cc1ccc(S(=O)(=O)O)cc1 | 63%
33 | CC(C)c1ccc(O)cc1Nc1ccnc2ccc(C(F)(F)F)cc12 | 90%
34 | Cn1ccnc1Sc1ncccc1[N+](=O)[O-] | 2%
35 | Cc1cc(=NN=Cc2ccccc2Cl)c2cccc(C)c2[nH]1 | 98%
36 | COc1cccc(NC(=O)Cn2c(C)c(C(=O)C(F)(F)F)c3ccccc32)c1 | 94%
37 | CN1CCC(N(Cc2ccc(-c3ccc(Cl)cc3)cc2)C(=O)Cn2c(CCc3cccc(F)c3F)cc(=O)c3ccccc32)CC1.O=C(O)C(O)C(O)C(=O)O | 88%
38 | CC1CCCCN1CCCNC(=O)c1cccc(-c2cc3cc(Cl)c(Cl)cc3[nH]2)c1.O=C(O)C(F)(F)F (stereo not given) | 7%
39 | Cc1ccc(C)c(NC(=O)NCCNc2ccnc(Nc3ccc(F)cc3)n2)c1 | 5%
40 | CCN(CC)CCCNC(=O)/C(=C/C=C/c1cc2cc(Cl)c(Cl)cc2[nH]1)OC.Cl | 21%
